Laboratory results: PubChem BioAssay AID518 (Sanford-Burnham Center for Chemical Genomics, 2006)
Out of some 64,000 compounds screened, about 55 (0.09%) were called active. No rule for the calls is given here. A selection follows.

Target: Alkaline phosphatase, tissue-nonspecific isozyme (Homo sapiens) (UniProt P05186)
Assay: inhibition of tissue-nonspecific alkaline phosphatase – biochemical, luminescent (AID 518);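 also: plate controls were vehicle for no effect and reference inhibitor for full effect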
Details: purified TNAP enzyme, luminescent substrate readout; at 20 µM; hits give high values

Sequence of Alkaline phosphatase, tissue-nonspecific isozyme (Homo sapiens) (P05186 whole entry, looked up): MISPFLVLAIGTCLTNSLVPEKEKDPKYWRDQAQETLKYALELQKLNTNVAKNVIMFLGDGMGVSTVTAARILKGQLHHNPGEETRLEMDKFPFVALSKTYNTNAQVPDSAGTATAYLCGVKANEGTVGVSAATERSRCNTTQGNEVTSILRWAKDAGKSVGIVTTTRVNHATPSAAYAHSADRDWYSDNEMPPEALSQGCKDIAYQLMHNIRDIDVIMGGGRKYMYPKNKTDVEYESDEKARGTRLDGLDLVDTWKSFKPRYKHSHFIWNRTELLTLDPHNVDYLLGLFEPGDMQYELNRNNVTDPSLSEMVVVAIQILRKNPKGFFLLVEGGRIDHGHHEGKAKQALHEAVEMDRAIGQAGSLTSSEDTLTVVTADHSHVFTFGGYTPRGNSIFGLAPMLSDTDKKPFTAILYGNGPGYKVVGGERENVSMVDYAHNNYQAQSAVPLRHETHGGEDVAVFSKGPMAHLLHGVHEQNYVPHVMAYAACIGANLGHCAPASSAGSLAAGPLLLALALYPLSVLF

inhibition, inactive:
O=C(O)c1ccc(S(=O)(=O)c2ccccc2)cc1 8.6%, CC(=O)C(Sc1nc(-c2ccco2)nc2c1c(=O)n(C)c(=O)n2C)C(=O)N(C)C (stereo unspecified) 6%, COc1cccc(N2CCN(C3CC(=O)N(c4ccc(F)c(Cl)c4)C3=O)CC2)c1 (stereo unspecified) 7.6%, O=C(c1ccc(-c2ccccc2)cc1)N1CCN(c2nc3ccccc3o2)CC1 -3.8%, COc1cc(/C=N/n2cnnc2)ccc1OCCOc1ccccc1 2.9%, COc1ccc(OCc2nc(C#N)c(N3CCN(c4ccc(OC)cc4)CC3)o2)cc1 16.1%, O=S(=O)(NCCc1cn2ccccc2n1)c1cccs1 1.2%, CC(=O)N1CCC(N(C(=O)Nc2ccc(C)c(C)c2)C2CCCC2)CC1 6.3%, CC1Cc2ccccc2N1C(=O)C1CCCN(S(=O)(=O)c2cccc3nsnc23)C1 (stereo unspecified) 15.5%, O=C(CSCc1ccccc1)N1CCN(c2ccc(F)cc2)CC1 5.6%, CSc1nc2c(c(=O)[nH]c(=O)n2C)n1C/C=C(\C)Cl 11.8%, O=C(Cn1ncc2c1-c1ccccc1OC2)N1CCN(c2ccccn2)CC1 16.3%, Cn1c(SCC(=O)N2CCOCC2)nnc1-c1ccccc1 3.9%, CCOc1cccc(-c2nnc3sc(-c4cc(OC)c(OC)cc4OC)nn23)c1 8.9%, CC(NC(=O)C(c1ccccc1)c1ccccc1)C(=O)O (stereo unspecified) 10%, CN(CC(=O)NCCC1=CCCCC1)S(=O)(=O)c1ccc2c(c1)CCC(=O)N2 6.5%, Cc1csc(NC(=O)CSc2nnc(-c3ccncc3)o2)n1 13.3%, Cc1ccc(-c2nc(CS(=O)(=O)CC(=O)N3CC(C)CC(C)C3)c(C)o2)cc1 (stereo unspecified) 2.5%, CCC1(c2ccc(F)cc2)NC(=O)N(CC(=O)c2ccc[nH]2)C1=O (stereo unspecified) 11.1%, Cc1ccc(-n2c(SCC(N)=O)nnc2-c2ccccn2)cc1 5.9%, Cc1nc(CN2CCN(C(=O)c3ccc(Br)cc3)CC2)cs1 8.9%, CC1(C)CC(=O)C2=C(C1)N(CC1CCCO1)C(=O)NC2(C(F)(F)F)C(F)(F)F (stereo unspecified) 7.8%, COc1cc(/C=N/n2cnnc2)ccc1OCC(=O)N1CCOCC1 9.7%, Cc1cc(C(=O)CSc2nncs2)c(C)n1-c1c(C)n(C)n(-c2ccccc2)c1=O 6.8%, COc1ccc(NC(=O)CSc2nnc(Cc3cccn3C)n2CCc2ccccc2)cc1OC 21.5%, Cc1oc(CC(C)C)cc1C(=O)Nc1ccc(C(=O)O)cc1 -1.6%, C=CCn1c(COc2ccccc2)nnc1SCc1ccc(C#N)cc1 5%, O=C1C2CCCN2C(c2ccccc2)N1c1cccc(Cl)c1 (stereo unspecified) 2.8%, COc1ccc(-c2ccc(-c3noc(-c4ccccc4C)n3)c(OC)n2)cc1 6.5%, CCCCn1c(Cl)nc2c1c(=O)n(C)c(=O)n2C 13.4%, CCOc1ccc(S(=O)(=O)Nc2nc3ccccc3nc2N2CCN(C)CC2)cc1 0.5%, O=C(c1cccnc1)N1CCN(C(=O)c2cccs2)CC1 4.7%, Cc1ccc(CC(=O)Nc2cccc(C)n2)cc1 6%, C=CCOC(=O)CCCC(=O)NC1CCCCC1 3.4%, CCOC(=O)C1Cc2cc3c(cc2C1=O)CC(C(=O)OCC)C3=O (stereo unspecified) 8.4%, CN(c1cccc(NC(=O)c2ccccc2N(C)S(C)(=O)=O)c1)S(C)(=O)=O 14.3%, O=C(NCCCN1CCCC1)C1CCC(=O)N1C1CCCCC1 (stereo unspecified) 7.6%, N#Cc1ccc(Sc2nc3ccccc3[nH]2)cc1C#N 0.3%, CC(C)Sc1nnc(NC(=O)C2CC2)s1 -0.5%, O=C(Nc1cccnc1)c1c(O)c2cccc3c2n(c1=O)CC3 5.4%, COc1ccc(CN2CCC(C(=O)N(C)CCc3ccc(OC)c(OC)c3)CC2)c(OC)c1 14%, O=C(NC1CCCCC1)c1ccc(Br)o1 9%, CC12CN3CC(C)(CN(C1)C3c1ccccc1Cl)C2O (stereo unspecified) 3.8%, O=C(NCCc1csc(-c2ccccc2)n1)c1cccs1 9.4%, Cc1cc(NC(=O)c2cccc(S(=O)(=O)N3CCCCCC3)c2)n(-c2ccccn2)n1 -5.7%, CCOC(=O)C1CCN(C(=O)COC(=O)CCOc2ccc(C)cc2)CC1 7.4%, CCOc1ccc(C(=O)CN2CCN(S(=O)(=O)c3ccc(Cl)cc3)CC2)cc1 4.9%, COc1ccc(C(C)=O)cc1CSc1nnc(C)s1 7%, CC(=O)c1cccc(NC(=O)c2cccc(S(=O)(=O)N(C)C)c2)c1 6.3%, c1ccc2c(c1)CNc1ccccc1C2 5%, COc1ccc(-n2nnc3c(SCC(=O)NCc4ccco4)ncnc32)cc1 11.9%, COc1cccc(NC(=O)c2ccc3c(c2)N(CC(=O)N2CCCCC2)C(=O)C(C)(C)O3)c1 1.3%, COc1ccc(Nc2nc(N)nc(SCc3nnc(C)s3)n2)cc1 -0.5%, COc1ccccc1N1CCN(C(=O)CSc2nnc3n2C(C)(C)Cc2ccccc2-3)CC1 10.5%, CC1=C(c2ccc(Cl)cc2)[N+](=O)C(C)(C)N1[O-] 20.3%, Cc1ccc(C(C(=O)NC2CCCCC2)N(CC2CCCO2)C(=O)CNC(=O)c2ccco2)cc1 (stereo unspecified) 2.7%, CC(OC(=O)CNC(=O)c1ccc2c(c1)OCO2)C(=O)NCCC1=CCCCC1 (stereo unspecified) 8.9%, CN(C)c1ccc(C(C(=O)NC(C)(C)C)N(C(=O)c2csnn2)C2CC2)cc1 (stereo unspecified) 6.8%, CC(c1nnc(SCC(=O)c2c(N)n(C)c(=O)n(C)c2=O)n1-c1ccc(Cl)cc1)N(C)C (stereo unspecified) 2.8%, CC1CCCCN1CCNC(=O)C1CCN(S(=O)(=O)c2cccc3cccnc23)CC1 (stereo unspecified) 9.7%, Cc1ccc(S(=O)c2ccc(C)cc2)cc1 4.1%, O=C(CC1CCCCC1)c1c(O)c2ccccc2oc1=O 5%, CCOC(=O)c1[nH]c(CSc2nnc(-c3ccncc3)n2CCOC)c(C(=O)OCC)c1C 10.1%, CC1CC=C2C(C#N)=C(N)C(C#N)(C#N)C(c3cccs3)C2C1 (stereo unspecified) 8.9%, CCc1ccc(Nc2cc(=O)n(C3CCCCC3)c(=O)[nH]2)cc1 11.3%, COc1cccc(-c2cc(C(=O)NCc3ccc(Cl)cc3)no2)c1 8.1%, COc1ccc(S(=O)(=O)N2C3CCC2CC(NC(=O)C2CC2)C3)cc1 (stereo unspecified) 2%, Nc1nc(CN2CCN(Cc3ccc4c(c3)OCO4)CC2)nc(Nc2ccccc2)n1 12.3%, CC1(C)NC(=O)N(CC(O)COc2ccc(N3C(=O)c4ccccc4C3=O)cc2)C1=O (stereo unspecified) 8.6%, COc1ccc(N2C(=O)CSC2c2ccc3c(c2)OCO3)cc1 (stereo unspecified) 13.6%, CC(C)NS(=O)(=O)c1ccc(OCC(N)=O)c(Cl)c1 9.1%, Cc1cccc(NC(=O)CC(C)(C)C)c1 8.8%, Cc1nc(CSc2nnc3scc(-c4ccccc4)n23)cs1 6.4%, CCCCCN=C(C)c1c(O)c2ccccc2oc1=O 7.3%, CNc1oc(Cc2ccccc2)nc1S(=O)(=O)c1ccccc1 9.1%, COC(=O)Nc1sc2c(c1C(N)=O)CCCCCC2 15.8%
